Test results reported in PubChem BioAssay AID652054 (National Center for Advancing Translational Sciences (NCATS), 2013).
The whole screen tested about 360,000 compounds, of which about 9,100 (2.5%) were called active. About 4% were inconclusive and are not listed. No stated cut-off is given here; in the data, active means max response below about -50%; inconclusive means no clear call, values can overlap the other calls; inactive means above that. Many of the other results were omitted from the sample, so actives are more common in it than they were.

The compounds below were run against D(3) dopamine receptor (Homo sapiens) (UniProt P35462) (assay: qHTS of D3 Dopamine Receptor Antagonist: qHTS). Settings: D3R cells, DiscoveRx beta-arrestin luminescence, antagonist mode; hits give low values.
Chain of D(3) dopamine receptor (Homo sapiens) (P35462 whole entry, looked up): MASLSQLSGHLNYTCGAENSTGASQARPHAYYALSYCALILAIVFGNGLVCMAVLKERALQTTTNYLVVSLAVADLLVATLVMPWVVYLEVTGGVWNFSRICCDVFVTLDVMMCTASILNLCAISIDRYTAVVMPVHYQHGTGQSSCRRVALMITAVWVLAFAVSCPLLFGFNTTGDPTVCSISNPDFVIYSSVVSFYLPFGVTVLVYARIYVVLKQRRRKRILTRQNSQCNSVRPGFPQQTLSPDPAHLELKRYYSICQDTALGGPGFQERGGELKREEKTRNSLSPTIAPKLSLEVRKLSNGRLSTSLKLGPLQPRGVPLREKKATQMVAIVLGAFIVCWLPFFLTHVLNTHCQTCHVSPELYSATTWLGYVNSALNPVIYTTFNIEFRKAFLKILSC
In short: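 Cells expressing the human receptor were seeded at 1500 cells/well, incubated overnight at 37 degrees C in 5% CO2, then exposed to library compounds with dopamine controls for 90 minutes at 37 degrees C before luminescent detection.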
On the % scale 0 is the no-effect control and ±100 the full control effect.

Row | SMILES | max response, negative = inhibition
1 | CCCCCCN1CCN(C2CN(Cc3cn(Cc4ccc(F)cc4)nn3)S(=O)(=O)C2)CC1 (centres undefined) | 3.43% (inactive)
2 | O=C(NC1CCN(Cc2ccccc2)CC1)c1ccccc1F | -72.3% (active)
3 | CCCCCCNC(=O)O[C@H]1CN(C(=O)OC(C)C)N(C(=O)OC(C)C)[C@@H]2CN(S(=O)(=O)c3ccc(C)cc3)C[C@]12O | 1.36% (inactive)
4 | Cc1ccccc1Cn1c(C)c(C(=O)NCc2cccc(C(F)(F)F)c2)sc1=O | -29.9% (inactive)
5 | CC(=O)N/C(=C\c1ccccc1)C(=O)OC(C)C(=O)N(C)c1ccccc1 (centres undefined) | -13.3% (inactive)
6 | CCOc1c2ccc(C(=O)NCc3ccc4c(c3)OCO4)cc2nn1C | 21.7% (inactive)
7 | CCCCn1nnnc1C(c1ccccc1)N1CCN(c2ccccc2OC)CC1 (centres undefined) | -12.3% (inactive)
8 | O=C(CCN1CCCCC1)N=Nc1c(O)[nH]c2ccccc12 | -96.3% (active)
9 | COC(=O)C(C)n1cnc2c(nnn2-c2ccc(F)cc2)c1=O (centres undefined) | 0% (inactive)
10 | CCC(=O)Nc1sc(C(=O)Nc2ccccc2)c(C)c1C(=O)OC | 31.4% (inactive)
11 | CC(C)C1C(=O)N(Cc2cn(CCC3OCCO3)nn2)CCS(=O)(=O)N1Cc1ccc(-c2ccccc2C(F)(F)F)cc1 (centres undefined) | -3.14% (inactive)
12 | N#Cc1cccc(NC(=O)C2CCCN(C(=O)c3ccc(Cl)cc3)C2)c1 (centres undefined) | 0.782% (inactive)
13 | O=C(NCc1ccc2c(c1)OCO2)c1sccc1Br | 10.4% (inactive)
14 | CCOc1ccc(CN2CCCN(C)CC2)cc1 | -29.1% (inactive)
15 | COc1ccc(NS(=O)(=O)c2cccc3nsnc23)cc1Cl | -6.5% (inactive)
16 | COc1ccc(S(=O)(=O)N2CCCCC2)cc1C(=O)NC1CCS(=O)(=O)C1 (centres undefined) | 22% (inactive)
17 | CC(=O)c1cc2c(cc1NC(=O)Cn1nc(-c3ccc(F)cc3)ccc1=O)OCO2 | -11.4% (inactive)
18 | CC1=C(C(=O)N2CCOCC2)CC(CC(=O)NCc2cccs2)C(=O)N1CCCN1CCCC1=O (centres undefined) | 0% (inactive)
19 | NC(=O)NC(CC(=O)NNC(=O)c1ccccn1)c1ccc(Cl)cc1 (centres undefined) | -12.6% (inactive)
20 | CC1(C(=O)NCCc2c[nH]c3ccccc23)C=CC2(CCCCC2)N1C(=O)c1ccccc1 (centres undefined) | 45.7% (inactive)
21 | O=C(CN1CCc2cc3c(cc2C1)OCCCO3)Nc1ccccc1 | -19.3% (inactive)
22 | CC(=O)Nc1ccc(-c2ccnc3c2CC(C(=O)NC(C)C)O3)cc1 (centres undefined) | 23.5% (inactive)

Row | SMILES | max response, negative = inhibition
23 | CC(C)(C)NC(=O)C(CCc1ccccc1)n1c(=O)c(-c2ccccc2)nc2ccccc21 (centres undefined) | -66.1% (active)
24 | CCc1ccccc1OCC(=O)Nc1nnc(C2CC2)s1 | -9.37% (inactive)
25 | CCOC(=O)[C@]12CCCC=C1N(CCC1=CCCCC1)C(=O)[C@H](CC(=O)N1CCSCC1)C2 | 21.2% (inactive)
26 | CCc1nc2ccc(C(=O)NCc3ccc(OC)cc3)cn2c1N(CC)Cc1cccc(Br)c1 | 0% (inactive)
27 | O=C(CCCN1CCc2[nH]c3ccc(F)cc3c2C1)c1ccc(F)cc1 | -89.2% (active)
28 | N=c1c2c3c(sc2ncn1CCCN1CCOCC1)CCCCC3 | 8.56% (inactive)
29 | Cc1ccc(F)c(S(=O)(=O)NC(=O)C2(C)CCN2C(=O)CCc2cccs2)c1 (centres undefined) | -4.74% (inactive)
30 | Cc1ccc(CNCc2ccc3c(c2)OCO3)c(C)c1 | -3.23% (inactive)
31 | CC1CCc2[nH]c3ccc(C(=O)N(C)CC(=O)Nc4cccc(F)c4)cc3c2C1 (centres undefined) | 3.28% (inactive)
32 | COc1cccc(CNC(=O)Cc2csc(Nc3nc(=S)[nH]c4ccccc34)n2)c1 | 11.5% (inactive)
33 | CCn1c(=O)cc(OCC(=O)NCCCN2CCN(c3cccc(Cl)c3)CC2)c2ccccc21 | -69.4% (active)
34 | CCCOc1ccc(F)cc1-c1cc(C(=O)NCc2ccc(F)cc2)[nH]n1 | -2.32% (inactive)
35 | CCN(Cc1ccncc1)C(=S)Nc1ccccc1C | 27.7% (inactive)
36 | O=S1(=O)CC(N2CCC(Cc3ccccc3)CC2)CN1Cc1ccccc1 (centres undefined) | -2.05% (inactive)
37 | O=C(CN1C(=O)NC2(CCc3ccccc32)C1=O)NC1CCCCC1 (centres undefined) | -24.4% (inactive)
38 | O=C(Nc1ccc(F)cc1)c1ccc(S(=O)(=O)NCc2cccnc2)cc1 | 8.92% (inactive)
39 | CCC1OC(C2CC2)CC2=C1C(=O)OC(C)(C)O2 (centres undefined) | 14.7% (inactive)
40 | COC(=O)C1=C(C)N(C)C(=O)NC1c1ccc([N+](=O)[O-])o1 (centres undefined) | -10.8% (inactive)
41 | O=C(c1ccccc1)N1CCN(c2cc(-c3ccccc3)nc3cc(-c4cccc(Cl)c4)nn23)CC1 | 14.3% (inactive)
42 | Cc1ccc(CN2CCN(/N=C/c3ccco3)CC2)c(C)c1 | -78.6% (active)
43 | Cc1ccc(S(=O)(=O)N2CCC(=O)N([C@H](COCc3ccccc3)C(C)C)CC2)cc1 | 8.56% (inactive)
44 | FC(F)(F)c1cccc(Cc2noc(CN3CCC(N4CCCCC4)CC3)n2)c1 | 43.6% (inactive)

Row | SMILES | max response, negative = inhibition
45 | CCNC(=O)C1CCCN(C(=O)c2cc(F)ccc2C)CC1 (centres undefined) | 15.3% (inactive)
46 | S=c1[nH]nc2c3c4c(sc3ncn12)CCCC4 | -92.7% (active)
47 | COc1cc2nnn(-c3ccncc3)c2cc1OC | 28% (inactive)
48 | O=C(Nc1ccc(OCCO)cc1)c1csc([C@H]2C[C@H](O)[C@@H](CO)O2)n1 | -7.51% (inactive)
49 | Cc1ccc(S(=O)(=O)N(C)C)cc1NC(=O)/C=C/c1cccs1 | -18.2% (inactive)
50 | CN(C)C(=O)c1cccc(-c2cnc3c(NC=O)cc(-c4ccc(C(=O)N5CCOCC5)cc4)cn23)c1 | -15.4% (inactive)
51 | Cc1ccc(S(=O)(=O)C(C#N)c2nc3ccccc3nc2N2CCCC2)cc1C (centres undefined) | 17.6% (inactive)
52 | COc1ccc(NC(=O)COC(=O)C2COc3ccccc3O2)cc1 (centres undefined) | -20.1% (inactive)
53 | FC(F)(F)c1nc(-c2ccccc2)ncc1-c1nnnn1-c1ccccc1 | 16.8% (inactive)
54 | O=c1[nH]c2ccccc2n1C1CCN(CCOc2ccccc2)CC1 | -110% (active)
55 | CCOC(=O)C1Sc2[nH]c(=O)sc2C(c2ccc(Cl)cc2)C1C(=O)OCC (centres undefined) | -67.4% (active)
56 | COc1ccc(/C=C(/NC(=O)c2ccc(C)cc2)c2nc3ccccc3[nH]2)cc1OC | -65.3% (active)
57 | O=[N+]([O-])c1ccc(CN2CC(N3CCC(c4ccccc4)CC3)CS2(=O)=O)cc1 (centres undefined) | -23.6% (inactive)
58 | O=[N+]([O-])c1ccc(N2CCN(CC(O)COc3ccccc3)CC2)cc1 (centres undefined) | -27.1% (inactive)
59 | COc1ccccc1CN1CCN(C(c2ccccc2)c2ccccc2)CC1 | -95.1% (active)
60 | COc1ccc(-c2ccc(C(=O)NC(C)C)c3occc23)c(C)c1 | 19.9% (inactive)
61 | CCOC(=O)N1CCN(C(=O)c2ccccc2N(Cc2ccccc2)S(=O)(=O)c2ccc(OC)cc2)CC1 | -17.6% (inactive)
62 | CC(C)c1cc(C(=O)N(C)C2CCCN(Cc3ccccc3F)C2)n(C)n1 (centres undefined) | -9.14% (inactive)
63 | COc1ccc(Br)c(Cn2c(C)c(C(=O)NCc3cccs3)sc2=O)c1 | -59.3% (active)
64 | O=C1Nc2ccc([N+](=O)[O-])cc2C1=Nc1cccc(CO)c1 | -77.4% (active)
